Screens deposited in PubChem BioAssay by National Center for Advancing Translational Sciences (NCATS).
KCNH2 3.1 block = qHTS for Inhibitors of KCHN2 3.1: Mutant qHTS. Potassium voltage-gated channel subfamily H member 2, brain isoform KCNH2 3.1 (human). actives 0.95% (n = 340,000). U2OS KCNH2 3.1, thallium flux FluxOr; active compounds read low. activity change, % (tested at about 1.8 µM);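 active = maximum activity change below -70%; inconclusive = maximum activity change from -70% to -50%; inactive = maximum activity change above -50%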;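 also: thallium influx rate constant from kinetic fluorescence after stimulation buffer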
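Channel expression came from 3.1 mutant virus (1.77 x 10^8 /mL) applied to suspended U2OS cells for 4 h. Flux was tracked with FluxOr dye plus Red40 quencher, and kinetic rate constants normalized to controls.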
Tb PFK inh-1 = qHTS Assay to Find Inhibitors of T. brucei phosphofructokinase; actives 0.17% (n = 330,000); ATP-dependent 6-phosphofructokinase (Trypanosoma brucei brucei), O15648; Potency, µM (titrated, usually from 57.5 µM), hits mostly inhibitors; T. brucei PFK, ADP-Glo luminescence; also: nearly all actives have a fitted effect of over 60% in size
Target sequence (O15648 whole entry, looked up): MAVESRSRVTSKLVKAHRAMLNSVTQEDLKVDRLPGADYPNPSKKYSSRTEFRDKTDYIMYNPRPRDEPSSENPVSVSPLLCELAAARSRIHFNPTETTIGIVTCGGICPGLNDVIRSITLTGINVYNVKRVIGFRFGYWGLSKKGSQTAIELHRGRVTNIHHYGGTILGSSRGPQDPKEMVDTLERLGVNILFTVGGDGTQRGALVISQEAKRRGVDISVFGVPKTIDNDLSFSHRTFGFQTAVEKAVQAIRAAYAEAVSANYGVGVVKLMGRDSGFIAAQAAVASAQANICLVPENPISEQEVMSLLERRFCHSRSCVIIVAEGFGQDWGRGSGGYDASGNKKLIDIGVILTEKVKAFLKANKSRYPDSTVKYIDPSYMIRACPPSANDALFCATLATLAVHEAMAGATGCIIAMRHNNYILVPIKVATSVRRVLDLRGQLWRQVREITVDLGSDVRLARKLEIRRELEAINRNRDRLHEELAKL
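PFK 1.25 nM, F6P 0.5 mM, ATP 0.1 mM, 0.1 M TEA pH 8.0, 5 mM MgCl2, 0.01% Tween20, 0.1% BSA; 45 min RT. ADP-Glo readout. qHTS titration up to 57 uM; curves fitted, compounds curve-classed.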
TSG101-PTAP inh = qHTS Assay for Iinhibitors of HIV-1 Budding by Blocking the Interaction of PTAP/TSG101; Tumor susceptibility gene 101 protein (Homo sapiens), Q99816; Fluorescence polarization, FITC-PTAP peptide / Tsg101 binding; Potency, µM (series often up to 115 µM), usual class: inhibitors; 340,000 tested, under 10 active; active = well fitted inhibition curve with a large enough effect in the main read-out, with a control signal flat, not every such curve was filed as active; inconclusive = small, poorly fitted or top-dose-only effect, or effect the other way, or a change in a side signal; inactive = no such curve, though single readings can be large or run the other way
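FP read-out: FITC-PTAP peptide, 50 nM final, binding Tsg101 binding domain, 10 uM final; 20 min, r.t.; 10 mM HEPES pH 7.5, 0.15 M NaCl, 0.01% Tween 20, 3 mM EDTA, 0.1 mM TCEP.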
KCNH2 WT inh = qHTS for Inhibitors of KCHN2 3.1: Wildtype qHTS. AID 720551, 2013. activity change, % at 1.84 µM. actives 0.37% (n = 340,000). Voltage-gated inwardly rectifying potassium channel KCNH2 (Homo sapiens), Q12809. U2OS, BacMam KCNH2, thallium flux FluxOr; active compounds read low;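 active = maximum activity change below -70%; inconclusive = maximum activity change between -70% and -50%; inactive = maximum activity change above -50%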
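U2OS cells transduced with wild-type KCNH2 virus are loaded with FluxOr dye for 45 min, and thallium flux is measured in kinetic reads before and after stimulation buffer. Rate constants are normalized to DMSO controls.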
TbPFK ATP = Tb PFK orthogonal confirmatory assay using ATP depletion (Kinase-Glo Plus) as an alternative measure of Tb PFK activity: Hit Validation | shares compounds with Tb PFK inh-1 | Tb PFK enzyme, ATP depletion, Kinase-Glo Plus luminescence | Potency, µM (highest dose often 57.5 µM) | actives 47% (n = 1,100) | AID 504636, 2011; calls by dose curve; also: nearly all actives have a fitted effect of over 60% in size
Tb PFK inh-2 = Inhibitors of T. brucei phosphofructokinase: Hit Validation. shares compounds with Tb PFK inh-1. purified T. brucei PFK, ADP-Glo luminescence, 45 min. Potency, µM (titrated, usually from 57.5 µM), most hits filed as inhibitors. actives 41% (n = 1,100); also: nearly all actives have a fitted effect of over 60% in size
Each line names hits and unclear results; the compound was inactive in the other large screens (follow-up assays come after a bar, where shown). Sampled rows, rich in hits. Any-hit rate of the full collection: about 1.2%. Unless noted, calls follow the shape of the dose curve; as a rule, active = well fitted inhibition curve with a large enough effect; inconclusive = small, poorly fitted or top-dose-only effect, or effect the other way; inactive = flat fitted curve, though single readings scatter.

COc1ccc(OC(=O)N(C)C[C@@H]2OCc3cnnn3CCCC(=O)N([C@@H](C)CO)C[C@H]2C)cc1	none (no result: Tb PFK inh-1, TSG101-PTAP inh)
Nc1ccc2ccccc2c1	none (no result: KCNH2 3.1 block, Tb PFK inh-1)
Cc1ccc(-n2c(N)c(C(=O)N3CCN(C)CC3)sc2=S)cc1	Tb PFK inh-1 13µM | TbPFK ATP 3.8µM | Tb PFK inh-2 9.5µM
O=C(COc1ccc(/C=C\[N+](=O)[O-])cc1)N1CCOCC1	Tb PFK inh-1 inconclusive | TbPFK ATP inactive | Tb PFK inh-2 inconclusive
CN(C)C(=O)O/N=C(\N)COc1ccc(C(C)(C)C)cc1	none
O=C1c2ccccc2C(=O)N1SC1CCCCC1	Tb PFK inh-1 inconclusive | TbPFK ATP 9.53µM | Tb PFK inh-2 15.1µM
CN1CCN(S(=O)(=O)c2ccc(Cl)nc2)CC1	none
CN1CCN(S(=O)(=O)c2ccc(NC(=O)Cc3ccc([N+](=O)[O-])cc3)cc2)CC1	Tb PFK inh-1 17µM | TbPFK ATP 6µM | Tb PFK inh-2 12µM
Cc1ccc(-n2cc(CNC(C)Cc3cnccn3)c(-c3cccc(C)c3)n2)cc1 (configuration not stated)	none
NNC(N)=O	none
N#Cc1ccc(OCC(=O)Nc2cccc(S(=O)(=O)NC3=NCCCCC3)c2)cc1	Tb PFK inh-1 6.01µM | TbPFK ATP 3.79µM | Tb PFK inh-2 6.01µM
COc1ccc2c3c1O[C@H]1C(=O)CC[C@H]4[C@@H](C2)N(C)CC[C@]314	none
CCN1CCN(C(=S)c2ccc(OC)cc2)CC1	Tb PFK inh-1 inconclusive | TbPFK ATP 27µM | Tb PFK inh-2 34µM
CCOc1ccc(C=NNc2ccc(S(=O)(=O)Nc3ccccc3C(=O)O)cc2[N+](=O)[O-])cc1OC	Tb PFK inh-1 inconclusive | TbPFK ATP 6µM | Tb PFK inh-2 3µM
Cc1c(N=Cc2ccc(O)c(Br)c2)cccc1[N+](=O)[O-]	Tb PFK inh-1 27µM | TbPFK ATP inconclusive | Tb PFK inh-2 inconclusive
O=C1c2cccc3cccc(c23)C(=O)N1/N=C/c1c(O)n(-c2ccccc2)c(=O)[nH]c1=O	none
CCN(CC)c1ccc2nc3ccccc3[n+](CC)c2c1	Tb PFK inh-1 15.1µM | TbPFK ATP inactive | Tb PFK inh-2 inconclusive
O=C(COc1ccc(Cl)cc1)N1CCN(Cc2ccc([N+](=O)[O-])cc2)CC1	none
O=C(Cn1sc2ccccc2c1=O)NC12CC3CC(CC(C3)C1)C2	Tb PFK inh-1 4.3µM | TbPFK ATP inconclusive | Tb PFK inh-2 9.5µM
O=[N+]([O-])c1ccc(O)c([N+](=O)[O-])c1	none (no result: Tb PFK inh-1)
N#CC[N+]1(CCCNP2(=O)C=C(c3ccccc3)OC(c3ccccc3)=C2)CCOCC1	none
CN(C)c1ccc(C2C3C=CC(C3)C2(C#N)C(=O)O)c(Br)c1 (configuration not stated)	none
O=C(O)CC1S/C(=N/N=C/C=C/c2ccccc2[N+](=O)[O-])NC1=O (configuration not stated)	Tb PFK inh-1 inconclusive | TbPFK ATP inactive | Tb PFK inh-2 inconclusive
CCOc1cc2c(cc1OCC)-n1cccc1C(c1ccccc1OC)NC2 (configuration not stated)	none
CON(C)C(=O)Nc1ccc(Cl)cc1	none
Cc1cccc(C(=O)NC(Oc2ccccc2)C(Cl)(Cl)Cl)c1 (configuration not stated)	none
CCN1CCN(C(=S)c2ccc(Cl)cc2)CC1	Tb PFK inh-1 11µM | TbPFK ATP 7.6µM | Tb PFK inh-2 24µM
CNc1ccc2nc3ccccc3[n+](C)c2c1	none
